The source made the active and inactive calls.

A short description of test [1]: anti-His antibody binders, primary screen, artefact control for SMM control protein annotation, biochemical, small-molecule microarray, 635 nm fluorescence (AID 1128).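 Further: score merges feature fluorescence with signal-to-noise for each printed compound spot.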 As to conditions: anti-His Alexa647 antibody binding, higher = more signal.
Test [2] has as its system Human papillomavirus type 1a E7 protein (residues 1-88). The test can be described thus: HPV1a E7 small-molecule binders, primary screen, biochemical, small-molecule microarray, residues 1-88, 635 nm (AID 1129). As to conditions: small-molecule microarray binding, fluorescence 635 nm; higher = more signal.
The target in test [3] is Focal adhesion kinase 1 (Homo sapiens) (UniProt Q05397). The test can be described thus: small-molecule microarray binders of FAK, primary screen, biochemical, 635/667 nm fluorescence, BSA, DTT (AID 1130).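 Further: composite of spot emission at 667 nm and signal to noise over triplicate slides.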 The following applies: PTK2 binding, 635 nm fluorescence, higher = more signal.
Focal adhesion kinase 1 (Homo sapiens), sequence (Q05397 whole entry, looked up): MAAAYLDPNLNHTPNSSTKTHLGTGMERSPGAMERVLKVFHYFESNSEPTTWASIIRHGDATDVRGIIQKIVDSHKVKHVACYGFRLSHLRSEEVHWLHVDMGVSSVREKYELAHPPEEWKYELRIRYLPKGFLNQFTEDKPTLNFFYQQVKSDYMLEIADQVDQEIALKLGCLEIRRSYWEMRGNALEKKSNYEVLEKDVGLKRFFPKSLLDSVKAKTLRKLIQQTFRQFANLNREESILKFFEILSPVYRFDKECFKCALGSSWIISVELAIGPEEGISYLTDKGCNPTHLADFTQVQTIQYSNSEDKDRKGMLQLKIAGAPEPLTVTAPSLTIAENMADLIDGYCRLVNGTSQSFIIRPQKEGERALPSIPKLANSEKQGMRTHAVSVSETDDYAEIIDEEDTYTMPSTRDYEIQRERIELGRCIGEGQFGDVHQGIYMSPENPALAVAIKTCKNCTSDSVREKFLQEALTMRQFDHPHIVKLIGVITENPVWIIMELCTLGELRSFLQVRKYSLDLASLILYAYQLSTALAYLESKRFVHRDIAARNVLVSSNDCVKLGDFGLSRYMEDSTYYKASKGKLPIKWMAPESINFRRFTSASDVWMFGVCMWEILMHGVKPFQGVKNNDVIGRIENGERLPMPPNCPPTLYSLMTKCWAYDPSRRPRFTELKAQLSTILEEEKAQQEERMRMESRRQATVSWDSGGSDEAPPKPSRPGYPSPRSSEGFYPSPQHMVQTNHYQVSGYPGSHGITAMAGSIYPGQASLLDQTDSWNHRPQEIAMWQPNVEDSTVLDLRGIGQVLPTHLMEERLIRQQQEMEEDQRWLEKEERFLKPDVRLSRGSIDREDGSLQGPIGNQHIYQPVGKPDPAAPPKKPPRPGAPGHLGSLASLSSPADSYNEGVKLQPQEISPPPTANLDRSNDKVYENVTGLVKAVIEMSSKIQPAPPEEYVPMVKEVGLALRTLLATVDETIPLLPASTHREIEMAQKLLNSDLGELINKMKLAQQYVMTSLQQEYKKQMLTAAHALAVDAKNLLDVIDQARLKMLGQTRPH
In test [4] the test system is Fibrinogen (Alexa647-labelled). The test can be described thus: fibrinogen binders on compound microarrays, profiling panel, artefact control for SMM control-protein annotation, biochemical, small-molecule microarray, 635/667 nm fluorescence (AID 1131).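 Further: z-score merges 667 nm fluorescence with per-spot signal-to-noise over triplicate slides.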 The following applies: fibrinogen-A647 binding fluorescence, higher = more signal.
In test [5] the target is Follistatin (Homo sapiens) (UniProt P19883). The test can be described thus: follistatin binders on small-molecule microarrays, primary screen, biochemical, small-molecule microarray, 635/667 nm fluorescence (AID 1132). As to conditions: FST binding, 635 nm fluorescence, higher = more signal.
Follistatin (Homo sapiens), sequence (P19883 whole entry, looked up): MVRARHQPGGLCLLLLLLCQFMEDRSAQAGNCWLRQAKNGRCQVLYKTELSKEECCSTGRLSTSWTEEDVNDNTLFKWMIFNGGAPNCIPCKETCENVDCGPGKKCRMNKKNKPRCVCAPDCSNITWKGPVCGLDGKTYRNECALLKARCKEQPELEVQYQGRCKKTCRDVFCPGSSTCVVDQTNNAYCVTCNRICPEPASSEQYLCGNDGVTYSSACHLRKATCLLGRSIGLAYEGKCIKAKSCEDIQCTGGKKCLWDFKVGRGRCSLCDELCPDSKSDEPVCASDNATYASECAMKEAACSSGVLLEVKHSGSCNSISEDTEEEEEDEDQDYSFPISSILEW
The target of test [6] is Fibroblast growth factor 2 (Homo sapiens) (UniProt P09038). The test can be described thus: FGF2 binders on small-molecule microarrays, primary screen, biochemical, small-molecule microarray, 635/667 nm fluorescence (AID 1133). The following applies: small-molecule microarray binding, FGF2, fluorescence 635/667; higher = more signal.
Fibroblast growth factor 2 (Homo sapiens), sequence (P09038 whole entry, looked up): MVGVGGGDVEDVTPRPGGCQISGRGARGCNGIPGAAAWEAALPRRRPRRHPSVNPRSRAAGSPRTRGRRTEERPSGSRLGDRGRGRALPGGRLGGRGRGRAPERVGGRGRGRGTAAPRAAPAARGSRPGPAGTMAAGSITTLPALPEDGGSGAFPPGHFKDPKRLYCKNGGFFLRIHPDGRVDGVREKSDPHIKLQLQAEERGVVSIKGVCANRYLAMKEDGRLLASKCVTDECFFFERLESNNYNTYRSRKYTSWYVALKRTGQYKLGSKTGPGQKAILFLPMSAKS
Test [7] in a line: mitochondrial membrane potential change in A549 cells, profiling panel, cell-based, JC-1 fluorescence, basal, 24 h, 100 nL (AID 1138).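 Further: A549 lung adenocarcinoma cells under basal conditions with no added stimulus; test concentration not given here.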 The following applies: higher = more signal.
A further test has as its system Lefty1. The test can be described thus: Lefty1 binders on small-molecule microarrays, primary screen, biochemical, small-molecule microarray, 635/667 nm fluorescence (AID 1139). The following applies: small-molecule microarray binding, fluorescence 635/667; higher = more signal.
Test [8] deals with wheat germ agglutinin (Triticum aestivum), Alexa647-labelled. The test can be described thus: wheat germ agglutinin binders on compound microarrays, profiling panel, artefact control for SMM control-protein annotation, biochemical, small-molecule microarray, 635/667 nm fluorescence (AID 1140).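 Further: score merges 667 nm feature emission with signal to noise over triplicate slides.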 As to conditions: WGA-A647 binding, 635 nm fluorescence, higher = more signal.
Test [9] deals with Luciferin 4-monooxygenase (Photinus pyralis) (UniProt P08659). The test can be described thus: firefly luciferase enzyme inhibitors, primary screen, biochemical, luminescence, purified enzyme, 2006 set (AID 1141).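 Further: cell-free assay with purified firefly luciferase at 100 ng per well in PBS; test concentration not given here.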 The following applies: SteadyGlo luminescence, 30 min, higher = more signal, called active from +8 up or from −8 down.
Luciferin 4-monooxygenase (Photinus pyralis), sequence (P08659 whole entry, looked up): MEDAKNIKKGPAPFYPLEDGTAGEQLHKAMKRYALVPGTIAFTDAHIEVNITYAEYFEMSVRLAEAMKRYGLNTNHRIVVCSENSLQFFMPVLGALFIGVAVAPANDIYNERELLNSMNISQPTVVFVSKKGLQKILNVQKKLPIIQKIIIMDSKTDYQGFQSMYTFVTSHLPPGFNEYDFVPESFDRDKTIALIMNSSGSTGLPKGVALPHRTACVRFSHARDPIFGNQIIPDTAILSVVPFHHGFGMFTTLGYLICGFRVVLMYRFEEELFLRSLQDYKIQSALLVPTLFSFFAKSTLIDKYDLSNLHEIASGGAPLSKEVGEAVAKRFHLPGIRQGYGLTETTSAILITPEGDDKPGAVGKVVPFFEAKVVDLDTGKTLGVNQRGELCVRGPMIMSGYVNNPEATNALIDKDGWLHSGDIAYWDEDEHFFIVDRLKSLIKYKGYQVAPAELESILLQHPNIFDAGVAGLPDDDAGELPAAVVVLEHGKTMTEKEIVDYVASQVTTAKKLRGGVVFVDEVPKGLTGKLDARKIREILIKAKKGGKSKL

As to `CCCC=C(CCC)[C@@H](NC(=O)Cc1ccccc1)c1ccc(C(=O)OC)cc1`, the composite z-score amounted to 1.2 in test [1]; 0.821 in [2]; 0.563 in test [3]; 0.714 in [4]; 0.28 in [5]; 0.0515 in [6]. The composite z-score is -0.365 in the test with Lefty1 and 1.03 in test [8]. Also, the z-score was -0.298 in test [7] and 1.54 (inactive) in [9].

In the case of `O=C(NCc1ccccc1)[C@]1(Cc2ccccc2)N=C(c2ccc(OCCCO)cc2)O[C@@H]1c1ccccc1`, the composite z-score in test [1] was 2.31; in test [2] it was 1.2; in test [3], 0.121; in test [4] it was 0.817; in test [5], -0.0037; in test [6] it was -0.0759. Further, the composite z-score with Lefty1 was -0.501; in [8] it was 0.648. The results for the z-score in [7] and in test [9] were 2 and -0.794 (inactive), respectively.

Take `CC(C)C[C@@H]1NC(=O)[C@@]23C(=O)N[C@@H](Cc4ccccc4)C2[C@H](C)[C@@]2(C)O[C@H]2C3/C=C/C/C=C\CNC(=O)[C@@H]2CCCN2C1=O` (stereo not given in full): the composite z-score is 0.886 in [1]; -1.05 in test [2]; -0.0278 in test [3]; -0.94 in test [4]; 0.368 in [5]; 0.392 in test [6]. Besides, the composite z-score with Lefty1 is 0.571; in [8], -0.299. Further, the z-score in test [7] is 0.579; in [9], 0.0046 (inactive).

With `O=C1O[C@@H](c2ccccc2)[C@@H](c2ccccc2)N2[C@@H](c3ccc(O)cc3)[C@]3(C(=O)Nc4ccc(C#CC5=CCCCC5)cc43)[C@@H](C(=O)Nc3nc4ccccc4s3)[C@H]12`, the composite z-score amounted to 1.15 in test [1]; 1.22 in test [2]; 0.32 in test [3]; 0.852 in [4]; 1.25 in [5]; 1.35 in test [6]. Further, the composite z-score in the test with Lefty1 amounted to 1.54; in test [8] it was 1.32. The z-score in [7] is -1.8; in [9] it was -1.34 (inactive).

For the compound `C/C=C/[C@@H](CCn1cc([C@H](O)c2ccccc2)nn1)[Si](C)(C)c1ccc(OC)cc1`, the composite z-score in test [1] is 0.0974; in test [2], -0.253; in [3], 0.0213; in [4], -0.267; in [5] it was -0.673; in test [6], -0.62. Also, the composite z-score is -0.337 with Lefty1 and 0.418 in test [8]. Moreover, the z-score in test [7] was 0.947; in test [9], 0.273 (inactive).

As for `CC(C)CCC[C@@H](C)[C@H]1CC[C@@]2(C)C3=C(CC[C@]12C)[C@@]1(C)CC[C@H](OC(=O)c2ccc(N)cc2)C(C)(C)C1CC3` (stereo not given in full), the composite z-score in test [1] turned out to be 0.467; in test [2], 0.398; in test [3] it was 0.108; in test [4] it was 0.483; in test [5], 0.552; in test [6] it was 0.612. Moreover, the results for the composite z-score (in the test with Lefty1; in test [8]) were 0.552 and 0.0599, respectively. Besides, the z-score in [7] is 1.32; in test [9] it was -1.43 (inactive).

Consider `Cc1ccc(S[C@]2(C(=O)O)CC(=O)N(Cc3ccccc3C(F)(F)F)[C@@H]2c2ccc(CO)cc2)cc1`, for which the composite z-score in [1] is -0.916; in test [2], -0.543; in test [3] it was 0.0068; in [4] it was -0.772; in test [5], -0.238; in test [6], -1.18. For the same compound, the composite z-score with Lefty1 was -1.27; in test [8], -0.475. Further, the z-score was 0.391 in test [7] and 0.989 (inactive) in test [9].

On to `CCC[C@@H]1C[C@@]1(CCC)[C@@H](NC(=O)c1ccco1)c1ccc(Cl)cc1`, for which the composite z-score in test [1] was -0.348; in [2] it was -1.71; in test [3] it was -0.386; in [4], -0.495; in test [5] it was -0.388; in test [6] it was -0.882. For the same compound, the composite z-score with Lefty1 was -0.769; in test [8] it was -0.493. The z-score was 0.523 in test [7] and -0.31 (inactive) in [9].

Consider `NC(=O)[C@@H]1[C@H]2C(=O)O[C@H](c3ccccc3)[C@H](c3ccccc3)N2[C@H](c2ccccc2OCCO)[C@@]12C(=O)Nc1ccc(C#CCCO)cc12`, for which the composite z-score was 0.553 in [1]; -0.464 in test [2]; 0.155 in [3]; 0.947 in test [4]; -0.0704 in test [5]; -0.455 in [6]. For the same compound, the composite z-score is -0.128 in the test on Lefty1 and 0.335 in [8]. The z-score in [7] is 0.669; in test [9], 1 (inactive).

Regarding `OCc1ccc(-c2cc[n+](Cc3cccc(OC(F)(F)F)c3)cc2)cc1`, the composite z-score is 2.33 in [1]; 1.07 in test [2]; 0.0665 in test [3]; 0.708 in test [4]; 1.45 in [5]; 1.25 in test [6]. The figures for the composite z-score (in the test with Lefty1; in test [8]) were 1.47 and 0.528, respectively. In addition, the z-score in [7] was -0.884; in test [9], 0.194 (inactive).

Take `CC(C)NC(=O)[C@@]1(Cc2ccccc2I)c2ccccc2C(=O)N(Cc2ccccc2C(F)(F)F)[C@H]1c1ccc(CO)cc1`: the composite z-score in [1] was 0.992; in [2], 0.906; in test [3], 0.601; in [4], 0.75; in test [5], 0.464; in test [6] it was 0.125. Also, the composite z-score was 0.266 in the test on Lefty1 and 1.15 in test [8]. For the same compound, the z-score was 1.29 in test [7] and -0.793 (inactive) in test [9].

As for `CC(C)C[C@@H]1NC(=O)[C@@H]2C[C@H](C(=O)NCCCC[N+](C)(C)C)[C@H](c3cccc(OCCO)c3)N2C1=O`, the composite z-score in test [1] was 2.63; in test [2] it was 0.235; in test [3], -0.584; in test [4], -0.173; in test [5], 1.45; in test [6], 1.38. Also, the composite z-score in the test on Lefty1 was 1.47; in test [8], -0.445. Also, the values for the z-score in test [7] and in test [9] were -0.69 and -0.45 (inactive), respectively.

Consider `COc1ccccc1CN1C(=O)c2ccccc2[C@@H](C(=O)NCC(C)C)[C@@H]1c1ccc(CO)cc1`, for which the composite z-score stood at 0.366 in test [1]; 1.18 in [2]; 0.088 in test [3]; 0.707 in test [4]; 1.23 in test [5]; 1.56 in [6]. The composite z-score in the test on Lefty1 is -0.632; in test [8] it was 0.342. The z-score in test [7] is 0.163; in test [9] it was -0.836 (inactive).

Source of the values: PubChem BioAssay.
